The target in experiment [1] is Estrogen receptor (Homo sapiens) (UniProt P03372). Description: qHTS assay for small molecule agonists of estrogen receptor alpha signaling (AID 588514).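 Also: 0% = vehicle only and 100% = reference agonist; nearly all actives have a fitted effect of over 70% in size.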 The procedure, abridged: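 Cells were plated at 5000/well, incubated 4 hrs at 37 C, dosed with compound titration series, incubated 18 hrs at 37 C, loaded with CCF4 dye for 2 hrs at RT, then fluorescence was read.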
Chain of Estrogen receptor (Homo sapiens) (P03372 whole entry, looked up): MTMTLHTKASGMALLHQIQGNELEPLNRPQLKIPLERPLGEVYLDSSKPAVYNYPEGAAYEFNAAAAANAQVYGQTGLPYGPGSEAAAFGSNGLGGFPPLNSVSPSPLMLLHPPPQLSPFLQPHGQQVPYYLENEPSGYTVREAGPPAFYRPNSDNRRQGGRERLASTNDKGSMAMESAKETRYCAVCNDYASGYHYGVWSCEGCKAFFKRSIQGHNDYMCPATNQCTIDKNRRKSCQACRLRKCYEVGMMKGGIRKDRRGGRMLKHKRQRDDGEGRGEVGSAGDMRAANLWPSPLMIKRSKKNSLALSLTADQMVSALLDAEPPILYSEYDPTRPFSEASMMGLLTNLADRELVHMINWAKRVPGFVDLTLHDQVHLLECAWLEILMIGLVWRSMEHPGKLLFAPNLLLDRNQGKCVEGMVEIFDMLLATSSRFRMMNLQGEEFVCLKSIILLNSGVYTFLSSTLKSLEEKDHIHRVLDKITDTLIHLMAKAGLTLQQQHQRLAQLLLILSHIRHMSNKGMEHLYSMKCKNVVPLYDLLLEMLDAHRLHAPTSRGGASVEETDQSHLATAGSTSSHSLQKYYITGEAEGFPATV

The target of experiment [2] is Androgen receptor (Homo sapiens) (UniProt P10275). In words: qHTS assay for small molecule agonists of androgen receptor signaling (AID 588515; active = well fitted curve in the direction sought with a large enough effect in the signal ratio, with a control signal flat; the % refers to the signal ratio; also: % is scaled to controls: 0 for no effect and ±100 for the full control effect). Conditions: AR-UAS-bla HEK293, beta-lactamase ratio, agonist 16 h; stronger effect = higher value. Put shortly: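 EC50 and efficacy came from Hill fits of titrations (up to 92 uM) normalized to 30 nM R1881 as 100% and DMSO as 0%. Compound exposure was 16 h at 37 C on AR-UAS-bla HEK293 cells, with a 405/460/530 nm CCF4 fluorescence read.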
In general terms: qHTS replaces the single test concentration by a dilution series.

Experiment [3] has the same target. In words: qHTS assay for small molecule antagonists of androgen receptor signaling (AID 588516; active = well fitted curve in the direction sought with a large enough effect in the signal ratio, with a control signal flat, not every such curve was filed as active; the % refers to the signal ratio; also: % is scaled to controls: 0 for no effect and ±100 for the full control effect). The procedure, abridged: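 AR-UAS-bla-GripTite HEK 293 cells (2000/well, 5 h at 37 C) received compound titrations, then R1881 at 10 nM final; after 16 h at 37 C, CCF4 dye 2 h RT, beta-lactamase fluorescence read; IC50 from Hill fits.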
Experiment [4] addresses Glucocorticoid receptor (Homo sapiens) (UniProt P04150). Description: qHTS assay for small molecule agonists of glucocorticoid receptor signaling (AID 588532; active = well fitted curve in the direction sought with a large enough effect in the signal ratio, with a control signal flat; the % refers to the signal ratio;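 also: 100% = dexamethasone at 0.1 µM and 0% = DMSO only wells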). Particulars: HeLa MMTV-bla, beta-lactamase ratio, agonist, 18 h; stronger effect = higher value; percent of dexamethasone control, DMSO zero. The procedure, abridged: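 MMTV-bla HeLa, beta-lactamase reporter; medium with 1% charcoal/dextran-stripped FBS; cpds up to 92 uM, 18 h, 37 C; CCF4 readout 460/530 nm; Hill fit → EC50, efficacy vs 0.1 uM dexamethasone = 100%.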

Experiment [5] shares this target. In words: qHTS assay for small molecule antagonists of glucocorticoid receptor signaling (AID 588533; active = well fitted inhibition curve with a large enough effect in the signal ratio, with a control signal flat, not every such curve was filed as active; the % refers to the signal ratio;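 also: cells stimulated with 2 nM dexamethasone as agonist; % is scaled to controls: 0 for no effect and ±100 for the full control effect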). The procedure, abridged: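 Antagonist-mode qHTS: compound titrations added to GRE-bla HeLa cells, then dexamethasone 2 nM final; 18 h, 37 C. CCF4 FRET fluorescence normalized to dexamethasone and DMSO; IC50 from Hill fit.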
Experiment [6] can be described thus: qHTS assay for small molecule antagonists of peroxisome proliferator-activated receptor delta signaling (AID 588535; active = well fitted inhibition curve with a large enough effect in the signal ratio, with a control signal flat, not every such curve was filed as active; the % refers to the signal ratio; also: potency is read from the fitted curve at half-maximal effect;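 as to max response: cells co-treated with a PPAR-delta agonist as stimulator during compound exposure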). Conditions: HEK293T PPARd-UAS-bla, beta-lactamase FRET ratio, 18 h; 460 nm channel. Put shortly: (§1)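 Reporter: UAS-bla under PPAR-delta response element, HEK293T host. Medium: 2% charcoal/dextran FBS. Dosing: titration, 18 hrs, 37 C. Detection: CCF4, 2 hrs RT, 405 ex/460 and 530 em.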

The target in experiment [7] is Peroxisome proliferator-activated receptor delta (Homo sapiens) (UniProt Q03181). Described as above. The procedure, abridged:
as §1

In experiment [8] the target is Peroxisome proliferator-activated receptor gamma (Homo sapiens) (UniProt P37231). Description: qHTS assay for small molecule agonists of peroxisome proliferator-activated receptor gamma signaling (AID 588536; active = well fitted curve in the direction sought with a large enough effect in the signal ratio, with a control signal flat, not every such curve was filed as active; the % refers to the signal ratio;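 also: 0% = DMSO basal wells and 100% = rosiglitazone at 2 µM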). The procedure, abridged:
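HEK293 UAS-bla reporter line, 1% charcoal/dextran FBS; titration, 16 h, 37 C; CCF4 loading 2 h RT; fluorescence 460/530 nm. Normalized to rosiglitazone 2 uM = 100%, DMSO = 0%.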

Experiment [9] shares this target. In words: qHTS assay for small molecule antagonists of peroxisome proliferator-activated receptor gamma signaling (AID 588537; active = well fitted inhibition curve with a large enough effect in the signal ratio, with a control signal flat, not every such curve was filed as active; the % refers to the signal ratio;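 also: reporter cells co-stimulated with 50 nM rosiglitazone agonist during compound treatment; % of control where 0% means no effect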). Put shortly:
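We seeded GeneBLAzer HEK293 reporter cells at 3000 per well, allowed 6-6.5 h attachment at 37 C, then co-treated with test compound titrations and 50 nM rosiglitazone overnight (16 h). Inhibition was quantified from 460/530 nm emission ratios.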

The target of experiment [10] is Vitamin D3 receptor (Homo sapiens) (UniProt P11473). Description: qHTS assay for small molecule antagonists of vitamin D receptor signaling (AID 588541).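 Also: receptor activated by calcitriol during compound treatment; series mostly up to about 77 µM; % is scaled to controls: 0 for no effect and ±100 for the full control effect.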 The procedure, abridged: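 VDR-UAS-bla HEK293T cells (2000/well, 2% charcoal-stripped FBS) were treated with titrated compounds plus 1-alpha,25-dihydroxyvitamin D3 (50 nM or 3 nM final) for 16 h at 37 C. CCF4 beta-lactamase fluorescence was read; Hill fits gave IC50.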
Chain of Vitamin D3 receptor (Homo sapiens) (P11473 whole entry, looked up): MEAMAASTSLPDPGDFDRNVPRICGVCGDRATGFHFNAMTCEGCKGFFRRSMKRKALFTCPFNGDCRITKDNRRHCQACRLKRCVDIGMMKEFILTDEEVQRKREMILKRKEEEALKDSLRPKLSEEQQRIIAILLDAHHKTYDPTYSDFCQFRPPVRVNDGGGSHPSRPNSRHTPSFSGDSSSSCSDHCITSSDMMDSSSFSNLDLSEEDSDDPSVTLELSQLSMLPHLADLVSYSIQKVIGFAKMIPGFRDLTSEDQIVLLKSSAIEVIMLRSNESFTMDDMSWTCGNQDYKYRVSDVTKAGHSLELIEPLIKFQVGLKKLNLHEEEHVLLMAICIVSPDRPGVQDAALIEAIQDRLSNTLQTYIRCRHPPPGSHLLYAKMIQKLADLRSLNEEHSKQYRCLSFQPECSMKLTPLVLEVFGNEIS

Experiment [11] shares this target. Description: qHTS assay for small molecule agonists of vitamin D receptor signaling (AID 588543).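 Also: 0% = DMSO basal and 100% = reference agonist control.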 The procedure, abridged: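 GeneBLAzer VDR-UAS-bla HEK293T cells in 2% charcoal-stripped FBS medium were dosed with compound titrations for 16 h at 37 °C; CCF4 β-lactamase readout (405 nm ex, 460/530 nm em). EC50 and efficacy from Hill fits, normalized to 50 nM calcitriol (100%) and DMSO (0%).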

Experiment [12] can be described thus: qHTS assay for small molecule agonists of retinoid X receptor alpha signaling (AID 588544).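 As to activation: 0% = DMSO basal wells and 100% = reference agonist.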 Particulars: HEK293T RXRa-UAS-bla, beta-lactamase reporter, 18 h; 530 nm emission.
The target of experiment [13] is Retinoic acid receptor RXR-alpha (Homo sapiens) (UniProt P19793). Described as above.
Chain of Retinoic acid receptor RXR-alpha (Homo sapiens) (P19793 whole entry, looked up): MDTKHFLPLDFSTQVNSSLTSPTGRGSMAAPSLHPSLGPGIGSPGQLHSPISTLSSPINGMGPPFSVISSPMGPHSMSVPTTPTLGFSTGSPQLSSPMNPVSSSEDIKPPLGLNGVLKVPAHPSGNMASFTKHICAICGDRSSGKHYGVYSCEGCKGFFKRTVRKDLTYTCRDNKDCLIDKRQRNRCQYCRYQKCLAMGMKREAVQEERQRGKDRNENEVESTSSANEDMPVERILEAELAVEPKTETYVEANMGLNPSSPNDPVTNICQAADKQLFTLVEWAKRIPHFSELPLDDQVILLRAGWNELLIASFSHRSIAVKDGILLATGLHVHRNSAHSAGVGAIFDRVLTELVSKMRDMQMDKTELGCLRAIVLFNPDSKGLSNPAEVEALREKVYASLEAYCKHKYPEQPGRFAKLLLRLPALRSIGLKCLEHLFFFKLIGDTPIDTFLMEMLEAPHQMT
The target in experiment [14] is Thyroid hormone receptor beta (Homo sapiens) (UniProt P10828). In words: qHTS assay for small molecule agonists of thyroid hormone receptor beta signaling (AID 588545). The procedure, abridged: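 HEK 293 TR-UAS-bla; agonist mode; 18 hrs, 37 C; CCF4, ex 405/em 460 and 530 nm; norm. T3 10 nM = 100%, DMSO = 0%; Hill fit → EC50, efficacy.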
Chain of Thyroid hormone receptor beta (Homo sapiens) (P10828 whole entry, looked up): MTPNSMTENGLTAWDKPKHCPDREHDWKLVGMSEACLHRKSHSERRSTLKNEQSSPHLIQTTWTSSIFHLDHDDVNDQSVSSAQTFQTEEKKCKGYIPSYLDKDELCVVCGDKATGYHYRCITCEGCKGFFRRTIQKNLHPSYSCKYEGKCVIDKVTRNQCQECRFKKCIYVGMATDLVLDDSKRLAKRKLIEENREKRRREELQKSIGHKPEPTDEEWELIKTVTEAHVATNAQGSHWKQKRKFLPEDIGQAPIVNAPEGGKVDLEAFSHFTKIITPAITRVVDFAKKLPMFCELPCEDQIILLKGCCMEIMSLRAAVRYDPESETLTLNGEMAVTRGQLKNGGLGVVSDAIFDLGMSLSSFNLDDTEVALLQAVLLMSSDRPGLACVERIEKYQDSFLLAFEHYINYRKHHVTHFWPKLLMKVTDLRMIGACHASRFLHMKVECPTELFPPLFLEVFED
The nature of experiment [15]: qHTS assay for small molecule antagonists of retinoid X receptor alpha signaling (AID 588546; active = well fitted inhibition curve with a large enough effect in the signal ratio, with a control signal flat, not every such curve was filed as active; the % refers to the signal ratio). Conditions: HEK293T RXRa-UAS-bla, beta-lactamase ratio, antagonist mode; measured here: W530 green channel, cytotoxicity proxy. The procedure, abridged: (§2)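 Beta-lactamase reporter inhibition, read as CCF4 fluorescence ratio (ex 405, em 460/530 nm) after 2 h at RT. HEK293T UAS-bla cells, 2500/well, were stimulated with 9-cis-RA at 500 or 100 nM final alongside test compound for 18 h at 37 C.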

In experiment [16] the target is Retinoic acid receptor RXR-alpha (Homo sapiens) (UniProt P19793). The experiment is described as above. Conditions: HEK293T RXRa-UAS-bla, beta-lactamase ratio, antagonist mode. The procedure, abridged:
as §2

Experiment [17] deals with Voltage-gated inwardly rectifying potassium channel KCNH2 (Homo sapiens) (UniProt Q12809). In words: qHTS Assay for Small Molecule Inhibitors of the Human hERG Channel Activity (AID 588834; active = well fitted inhibition curve with a large enough effect;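 also: top concentration of the series differs between compounds; % is scaled to controls: 0 for no effect and ±100 for the full control effect; lower thallium flux fluorescence means stronger hERG block; nearly all actives have a fitted effect of over 50% in size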). The procedure, abridged:
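U2OS cells transduced with hERG via BacMam (MOI ~100), plated 2000/well, loaded with FluxOR thallium dye, compound ~10 min, then stimulation buffer; fluorescence decrease read kinetically; AC50 from Hill fits.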

Experiment [18] has as its target Thyroid hormone receptor beta (Homo sapiens) (UniProt P10828). Description: qHTS assay for small molecule antagonists of thyroid hormone receptor beta signaling (AID 588547; active = well fitted inhibition curve with a large enough effect in the signal ratio, with a control signal flat, not every such curve was filed as active; the % refers to the signal ratio). Particulars: TR-UAS-bla HEK293, beta-lactamase ratio, antagonist mode, 18 h. Put shortly:
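TR-UAS-bla GripTite HEK293 cells in 2% charcoal/dextran FBS medium were preincubated 4 h at 37 C, given compound (0.59 nM to 92 uM) plus 0.4 nM T3 (final) for 18 h, then CCF4 for 2 h at RT; Hill fit gave IC50.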

Experiment [19] deals with Estrogen receptor (Homo sapiens) (UniProt P03372). In words: qHTS assay for small molecule antagonists of estrogen receptor alpha signaling (AID 588513; active = well fitted curve in the direction sought with a large enough effect in the signal ratio, with a control signal flat, not every such curve was filed as active; the % refers to the signal ratio; also: % is scaled to controls: 0 for no effect and ±100 for the full control effect). Put shortly:
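ER-alpha-UAS-bla GripTite HEK 293 cells in medium with 2% charcoal/dextran-treated FBS were preincubated 4 h at 37 C, dosed with compound (1:2 titration), stimulated with 0.5nM 17-beta-estradiol for 18 h, then read by CCF4 beta-lactamase fluorescence.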

“And” between values parts separate entries of the source, which are not always exact repeats. Identical values can stand only once. Inconclusive results are not listed. The source made the active and inactive calls. Unless noted, calls follow the shape of the full dose curve.

Chain of Voltage-gated inwardly rectifying potassium channel KCNH2 (Homo sapiens) (Q12809 whole entry, looked up): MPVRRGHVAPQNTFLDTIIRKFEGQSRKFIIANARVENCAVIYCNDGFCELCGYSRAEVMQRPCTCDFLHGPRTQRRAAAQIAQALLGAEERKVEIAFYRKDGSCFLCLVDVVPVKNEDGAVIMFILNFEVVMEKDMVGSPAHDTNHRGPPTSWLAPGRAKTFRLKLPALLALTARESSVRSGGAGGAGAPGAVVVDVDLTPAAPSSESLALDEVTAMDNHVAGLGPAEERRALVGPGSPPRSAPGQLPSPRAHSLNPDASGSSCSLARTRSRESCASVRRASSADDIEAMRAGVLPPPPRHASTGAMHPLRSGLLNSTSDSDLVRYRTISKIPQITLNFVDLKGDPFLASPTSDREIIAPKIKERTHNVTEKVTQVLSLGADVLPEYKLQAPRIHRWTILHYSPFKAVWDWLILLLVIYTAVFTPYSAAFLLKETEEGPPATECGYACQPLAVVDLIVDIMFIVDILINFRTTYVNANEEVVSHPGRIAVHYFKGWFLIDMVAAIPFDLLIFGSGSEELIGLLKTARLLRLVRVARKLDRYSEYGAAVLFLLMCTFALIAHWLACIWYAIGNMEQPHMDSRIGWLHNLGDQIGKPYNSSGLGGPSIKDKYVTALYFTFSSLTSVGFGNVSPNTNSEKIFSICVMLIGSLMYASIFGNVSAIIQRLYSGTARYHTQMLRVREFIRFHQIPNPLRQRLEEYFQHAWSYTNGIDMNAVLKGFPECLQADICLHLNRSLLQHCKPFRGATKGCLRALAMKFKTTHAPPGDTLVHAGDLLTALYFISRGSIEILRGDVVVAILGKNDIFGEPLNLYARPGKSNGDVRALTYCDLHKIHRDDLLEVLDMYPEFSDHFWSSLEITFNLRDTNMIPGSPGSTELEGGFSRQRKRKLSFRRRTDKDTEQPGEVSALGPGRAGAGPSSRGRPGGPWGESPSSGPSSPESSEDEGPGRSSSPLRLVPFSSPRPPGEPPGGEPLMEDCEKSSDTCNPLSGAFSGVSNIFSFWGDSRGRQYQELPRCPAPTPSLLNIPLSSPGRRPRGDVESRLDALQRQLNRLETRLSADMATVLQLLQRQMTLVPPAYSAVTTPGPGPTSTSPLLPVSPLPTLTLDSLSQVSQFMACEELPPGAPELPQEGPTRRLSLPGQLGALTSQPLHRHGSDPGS
Chain of Peroxisome proliferator-activated receptor gamma (Homo sapiens) (P37231 whole entry, looked up): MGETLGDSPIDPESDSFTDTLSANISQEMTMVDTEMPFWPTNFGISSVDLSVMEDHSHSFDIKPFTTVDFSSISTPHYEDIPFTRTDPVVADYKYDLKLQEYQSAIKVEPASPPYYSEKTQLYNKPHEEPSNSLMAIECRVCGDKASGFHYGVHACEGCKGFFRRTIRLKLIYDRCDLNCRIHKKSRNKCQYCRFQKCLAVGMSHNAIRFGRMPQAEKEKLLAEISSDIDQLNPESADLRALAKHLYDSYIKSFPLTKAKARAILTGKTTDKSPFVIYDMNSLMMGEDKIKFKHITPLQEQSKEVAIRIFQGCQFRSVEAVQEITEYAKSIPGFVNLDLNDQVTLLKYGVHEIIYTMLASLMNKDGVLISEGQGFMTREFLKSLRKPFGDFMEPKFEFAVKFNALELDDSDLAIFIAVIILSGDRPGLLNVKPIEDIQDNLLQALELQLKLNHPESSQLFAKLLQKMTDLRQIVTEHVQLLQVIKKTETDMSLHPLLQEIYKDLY
Chain of Glucocorticoid receptor (Homo sapiens) (P04150 whole entry, looked up): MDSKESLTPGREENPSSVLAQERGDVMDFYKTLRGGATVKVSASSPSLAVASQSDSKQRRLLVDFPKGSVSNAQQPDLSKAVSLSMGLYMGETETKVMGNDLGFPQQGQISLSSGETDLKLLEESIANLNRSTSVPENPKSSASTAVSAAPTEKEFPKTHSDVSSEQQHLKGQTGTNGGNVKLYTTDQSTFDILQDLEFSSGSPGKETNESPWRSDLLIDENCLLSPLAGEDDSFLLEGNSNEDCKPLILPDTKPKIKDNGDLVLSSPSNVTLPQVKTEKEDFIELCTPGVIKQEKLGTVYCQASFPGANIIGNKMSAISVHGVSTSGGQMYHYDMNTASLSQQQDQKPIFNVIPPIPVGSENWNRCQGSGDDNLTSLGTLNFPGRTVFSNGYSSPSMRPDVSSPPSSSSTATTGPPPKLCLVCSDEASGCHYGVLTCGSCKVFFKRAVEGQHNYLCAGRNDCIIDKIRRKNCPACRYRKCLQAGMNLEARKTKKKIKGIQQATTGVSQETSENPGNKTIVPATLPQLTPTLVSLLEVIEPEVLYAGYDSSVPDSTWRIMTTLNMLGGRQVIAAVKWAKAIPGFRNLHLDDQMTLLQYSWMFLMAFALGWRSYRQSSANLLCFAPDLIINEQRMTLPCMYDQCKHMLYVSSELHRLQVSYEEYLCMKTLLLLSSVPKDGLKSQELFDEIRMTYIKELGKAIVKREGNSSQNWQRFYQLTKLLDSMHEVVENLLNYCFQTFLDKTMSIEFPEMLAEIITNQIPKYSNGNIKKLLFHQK
Chain of Peroxisome proliferator-activated receptor delta (Homo sapiens) (Q03181 whole entry, looked up): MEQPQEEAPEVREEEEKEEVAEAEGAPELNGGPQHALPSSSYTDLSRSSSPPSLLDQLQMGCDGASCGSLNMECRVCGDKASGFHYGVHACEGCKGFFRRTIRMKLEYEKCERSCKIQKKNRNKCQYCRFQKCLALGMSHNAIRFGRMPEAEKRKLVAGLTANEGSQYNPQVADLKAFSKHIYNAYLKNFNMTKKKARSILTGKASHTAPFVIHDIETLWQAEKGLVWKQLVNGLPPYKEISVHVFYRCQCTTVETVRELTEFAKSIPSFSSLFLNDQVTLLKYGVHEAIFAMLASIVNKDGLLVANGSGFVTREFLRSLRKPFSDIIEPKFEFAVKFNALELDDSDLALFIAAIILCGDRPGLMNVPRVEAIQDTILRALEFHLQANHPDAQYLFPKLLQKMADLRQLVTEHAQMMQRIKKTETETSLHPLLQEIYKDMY

For `Nc1cc(-c2ccncc2)c[nH]c1=O`, the Potency entry in [1], in experiment [5], in experiment [7], in [9] and in experiment [17] was “inactive” each time. Besides, the activation in [2] was 4.65% (inactive); in [4], -4.52% (inactive). The compound was called inactive in [3], in experiment [8], in [10], in experiment [11], in experiment [13] and in experiment [14]. Besides, the max response is 50.9% in [6], 3.04% in [12], -6.03% in experiment [15] and -6.86% (inactive) in [16].
As for `c1cnc2c(c1)ccc1cccnc12`, the max response in [6] was -78.3%. For the same compound, the Potency in [7] was 17.8 µM (active). Besides, the result in experiment [11] was inactive. Further, in experiment [18], the activity change % (negative = inhibition) was -10.3% (inactive). Besides, the Potency entry in [17] is “inactive”.
Turning to `O=C1CN(/N=C/c2ccc([N+](=O)[O-])o2)C(=O)N1`, the compound was classed as inactive in experiment [19], in experiment [10], in experiment [11] and in experiment [14]. In addition, the activation in experiment [4] was 2.61% (inactive). Further, the Potency entry in [5] and in experiment [17] was “inactive” each time. For the same compound, the values for the max response in experiment [15] and in experiment [16] were 9.13% and 25.9% (inactive), respectively.
As to `Nc1ccc(O)c([N+](=O)[O-])c1`, the result in experiment [19], in [10], in experiment [11], in experiment [13] and in [14] was inactive. In addition, the Potency result in experiment [1], in [5], in experiment [7], in experiment [9] and in [17] was “inactive” in each case. In addition, the activation in experiment [4] is 3.32% (inactive). Moreover, the max response in [6] is 41.6% and 11.8%; in [12], -11.3%; in [15], -7.08% and 0.284%; in experiment [16] it was 32% (inactive) and 10.1% (inactive). Further, the activity change % (negative = inhibition) in experiment [18] is 3.22% (inactive) and -23.9% (inactive).
As for `Cn1c(=O)c2[nH]c(-c3ccccc3)nc2n(C)c1=O`, in experiment [17], the Potency result was “inactive”.
As for `CN(C)CCC(c1ccc(Cl)cc1)c1ccccn1` (configuration not stated), in experiment [4], the activation was 0.717% (inactive). Moreover, in experiment [5], the Potency result was “inactive”. Moreover, the call in [8], in [13] and in [14] was inactive. The max response in experiment [12] was 8.67%; in [15], -0.244%; in experiment [16], -3.52% (inactive). The activity change % (negative = inhibition) in experiment [18] is -21.7% (inactive).
On to `O=C(O)c1cc(O)c(O)c(O)c1`, for which the call in experiment [19], in experiment [8], in [10], in experiment [11], in experiment [13] and in [14] was inactive. Further, the activation in experiment [4] was 2.04% (inactive). For the same compound, the max response is 19.5% in [6], 4.26% in experiment [12], 3.69% in [15] and -2.74% (inactive) in [16]. The Potency entry in experiment [7], in [9] and in experiment [17] was “inactive” each time. Also, the activity change % (negative = inhibition) in experiment [18] is -16.5% (inactive).
Regarding `N=C1N=C(N)c2cc3ccccc3cc21`, the outcome in experiment [19], in experiment [10], in experiment [11], in experiment [13] and in experiment [14] was inactive. Also, in [4], the activation is 0.184% (inactive). In addition, the max response in experiment [12] was 12.6%; in [15], -9.13%; in experiment [16], 48.9% (inactive). Besides, in experiment [18], the activity change % (negative = inhibition) is 8.6% (inactive).

For the origin of these results see PubChem BioAssay (NCATS).
